The results in this text go back to PubChem BioAssay AID1508600 (Functional Genomics Laboratory (NCATS/FGL), 2020).

Screen size: about 53,000 sequences; about 3,700 (7%) were called active.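 Rule for the calls: active = gene knockdowns whose robust z-score for IL-1 alpha signal is at least 2 or at most -2, so actives lie on both sides; inactive = the rest.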 Many of the other results were omitted from the sample, so actives are more common in it than they were.

This assay in a line: Components of the Cytosolic LPS Sensing Pathway: Gene Identification via Genome-wide siRNA Screen.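 Note: robust z of the log signal after scaling to non-targeting control siRNA wells of the plate.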 To be noted: RAW264.7 macrophages, IL-1a HTRF, actives lie on both sides, screened at 100 nM (by protocol), cells primed 5 h with Pam3CSK4 first. Put shortly:
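Using IL-1a HTRF as read-out, the screen measured release from RAW264.7 cells after 48h siRNA knockdown (100 nM), 5 h Pam3CSK4 priming and 24 h cytosolic LipidA. Values were expressed relative to negative-control wells as robust z-scores.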
(In general: Time-resolved FRET reads energy transfer from a long-lived donor to a nearby acceptor.)
For CCUACAGCAACCAUAAGGATT against Plch2, the z-score is -1.6 (inactive).

Regarding GGACUGAAGGAUGCCUCAATT against Cngb1, the z-score is 0.78 (inactive).

Consider GCCCGUCGGAUAUAAGAUUTT against Cd247, for which the z-score was -0.351 (inactive).

GGAGGAACCUCAGAAACAGTT against Knstrn: the z-score is -2.19 (active).

As to GCACCAAUACAUUUGGACCTT against Nabp1, the z-score is 1.74 (inactive).

For GCCAAUGAAAGAGACGUAGTT against Fam81a, the z-score was -0.421 (inactive).

Turning to CGAAGGACCAGGGAAUCUGTT against Tsg-5, the z-score was -0.793 (inactive).

CCAAGGGAAGAUUCAAAUUTT against Abcc8: the z-score was 2.29 (active).

Take GGAUCAUCUCUUUGGGCUGTT against Tmem37: the z-score was 0.127 (inactive).

Turning to GGGACAAGGACUUUAAAAATT against Scamp2, the z-score is 0.566 (inactive).

Consider GGAAGAAAGAGUGUAUCAATT against Idi2, for which the z-score is 0.487 (inactive).

Take GGACUACAUGCUCACGUUATT against Ccm2: the z-score was 2.07 (active).

GGCUUUCCCAAAGACUUCUTT against Col11a2: the z-score was 0.518 (inactive).

Regarding GGCAUGACUUCCACAUGAATT against Pdcd1, the z-score was 0.672 (inactive).

GCACAAUUAUGAGAGUGCATT against Grin1: the z-score is -0.91 (inactive).

In the case of GCUCCUCUCAGGUGUACGATT against B9d2, the z-score is 2.23 (active).

Regarding GGAUGUGAAUGAGUGUGAGTT against Fbln7, the z-score is 0.368 (inactive).

As for GCCUUCCUGAAUUUAAAGATT against Myo5b, the z-score is 1.33 (inactive).

Regarding CCAUCUACAAACUUUGGCCTT against Sacs, the z-score was 0.669 (inactive).

On to GCUUCAACAGUAAUAAUCGTT against Adamtsl1, for which the z-score was 2.75 (active).

GGGAAUUAUGGGCUUACCGTT against 4931414P19Rik: the z-score is -0.414 (inactive).

For CGUAGUGUUCUGUGUUUAUTT against Mif, the z-score is 1.36 (inactive).

On to CCUGGAACAUAGAUGUAUATT against Jmjd4, for which the z-score is 0.484 (inactive).

Regarding CGGAGCAUUGGGACAAUUUTT against Olfr690, the z-score was 1.1 (inactive).

Consider GGAGCGAGAAGGUAAAGUCTT against Pibf1, for which the z-score was 1.05 (inactive).

Regarding GGUAUAUCGCCUAAUCACUTT against Chd6, the z-score was -0.885 (inactive).

Regarding GCCAGACUGGAGGUAAAAUTT against Serpinb10, the z-score was -2.24 (active).

Take GGAUGUGUCUCACUUCUUGTT against Th: the z-score was -1.5 (inactive).

Take CCUUACUCAAGAUCCUGCUTT against Olfr1243: the z-score is -0.23 (inactive).

For the sequence GGAAUCAUGCUGAAAGAGATT against Apom, the z-score is -0.123 (inactive).

Turning to GGCACACAAUUUUCACUGATT against Pcdhb9, the z-score was 0.315 (inactive).

As to “GGGAAUACAUUUUAUCUUCTT against Cpox”, the z-score is -0.16 (inactive).

Consider GGAGAACAGUUUCAAGAUGTT against Rnf152, for which the z-score is -0.487 (inactive).

GCAUCACUGGAAAUCUUACTT against Olfr807: the z-score is -2.31 (active).

Take GCCAGGUGUGGUGACUCAUTT against Tprkb: the z-score is 0.584 (inactive).

Consider GGCAUGAUUAUUGUGUUUGTT against Abcb11, for which the z-score is 0.41 (inactive).

For GGAAAAAAAAAAGCAGUGATT against Phactr4, the z-score is 0.662 (inactive).

With GCCAUAUAAGAUUCUUGUGTT against Pi4kb, the z-score is -0.63 (inactive).

Regarding GGAGGACGUGAACUUUGACTT against Stk32c, the z-score was 0.648 (inactive).

For GGCCUUUAAGAGUUUCCAUTT against A230052G05Rik, the z-score was 2.1 (active).

As for CCAAAAAGUUCAGUGUAAUTT against Rad9b, the z-score is -1.09 (inactive).

On to CCUAUCCAGAUGUCAUUAATT against Hoxa11, for which the z-score was 0.849 (inactive).

Turning to CGGUUAACUGGAAAGUGCGTT against Tmem132e, the z-score was 2.99 (active).

Take GCGAAGUCAUCAAAUUUUCTT against Abcb11: the z-score was 0.622 (inactive).

Turning to GGUGGCUCUCCAAGUUCUATT against Uchl4, the z-score is -0.279 (inactive).

As to GGAACCAAUCUGUCUCUCCTT against Cbfb, the z-score is -2.07 (active).

As for GGUUCUUCGGCUUAUGUUGTT against Rgs7bp, the z-score was 0.537 (inactive).

GGUGGAGUCUGAACUUAAUTT against Nfatc4: the z-score is -0.0623 (inactive).

Turning to GGUAUUUUGAUGUUGGACUTT against Hhat, the z-score was 0.989 (inactive).

Regarding GGCUCAAAUACAGGAAAUUTT against Tmem45b, the z-score is 0.498 (inactive).

On to CCUUCUGUAUAGGUUCUGGTT against Slc41a3, for which the z-score was 0.716 (inactive).

Turning to CCUCUCUACAUCCACUACUTT against Pogz, the z-score is 3 (active).

On to CCUAGUAGCCGAGAAACAUTT against Olfr1137, for which the z-score is -0.705 (inactive).

Consider “GGAUGAAAGAAAAGAAACUTT against Hoxd11”, for which the z-score was -0.335 (inactive).

Consider GCCCACACUUGCUAAUGAATT against Ppp1r26, for which the z-score is 0.468 (inactive).

With GGAAAAGCUUUUGUUCCCATT against Tfb1m, the z-score is 2.58 (active).

Take GGUGGCUAUAACAGAGCCUTT against Rdh18-ps: the z-score is 0.173 (inactive).

Turning to GGCCAGGACCUAAAUACAATT against Tmem231, the z-score is 3.25 (active).

For GGCUUCCUCAAGAACUUUCTT against Acly, the z-score was 0.0643 (inactive).

As to CGAAUUCAAAAAGCUAGAGTT against Gsto1, the z-score was 0.0531 (inactive).

As to CCUCAAACUCGGUUUGAUUTT against Acp6, the z-score is -0.773 (inactive).

Take CCAGCACGCUGAAGUCUGATT against Adam19: the z-score is 1.21 (inactive).

Consider GGAGAGUGUGUUUUCAGGCTT against Bop1, for which the z-score is 3.08 (active).

Consider CCUCAGCAAAUAUAUGGCATT against Ccdc7b, for which the z-score was 0.0117 (inactive).

As for GGUUUCCUUUGUCUGUUUUTT against 9530091C08Rik, the z-score is -0.509 (inactive).

In the case of CGAUUAUCGGCCCAGCAAATT against Bmp1, the z-score was 1.01 (inactive).

Turning to GGCAAAGAUAAUAAAGCUATT against Xpo1, the z-score is -0.967 (inactive).

With GGAAUUAGUCUCCAAAUAUTT against Sh2d1b1, the z-score was 0.604 (inactive).

For the sequence GCUGGCUUUAAAAAUAUCUTT against Nt5dc3, the z-score is 0.174 (inactive).
